# Sampled rows, rich in hits. Any-hit rate of the full collection: about 4.1%.
# 697 NFkB inh – lowers PMA/ionomycin-induced NF-kB signal in 697 B cells; 330,000 tested, 0.33% active; 697 B-cell NF-kB luciferase reporter, 16 h; inhibition, % at 4 µM; in the data active means inhibition above about 35%
# aSyn 5UTR inh – MLPCN primary screen, SNCA 5' untranslated region; inhibition, % (tested at 7.5 µM); alpha-synuclein 5'UTR reporter, inhibitor activity; 300,000 tested, 0.82% active; in the data active means inhibition above about 60%; inconclusive means no clear call, values can overlap the other calls;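 further: H4 neuroglioblastoma cells stably carrying SNCA 5'UTR luciferase fusion; 0% = DMSO wells and 100% = positive control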
# Gli-Sufu block – antagonists of Gli-Sufu signaling. Sufu-KO-LIGHT fibroblasts, Gli luciferase reporter luminescence. inhibition, % at 5 µM. 340,000 tested, 0.74% active;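 active means inhibition above about 55%, limit read from the data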;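 further: 0% = DMSO-treated cells and 100% = wells with medium but no cells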
# Mdm2-MdmX inh – inhibitors of human Mdm2/MdmX interaction | O15151+Q00987 | SaOS-2 split-luciferase Mdm2/MdmX complementation, luminescence | inhibition, % at 8 µM | 330,000 tested, 3% active | AID 485346;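 active means inhibition of at least 50% at 8 µM in the primary screen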
# KLF5 inh – kruppel-like factor 5 inhibition | DLD-1 KLF5 promoter-luciferase reporter, luminescence | AID 1700 | inhibition, % at 5 µM | 290,000 tested, 0.23% active;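 active means inhibition above a per-plate limit of that plate's mean compound inhibition plus 3 SD, cut at about 60% in these data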;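 further: 0% = DMSO wells and 100% = LY294002 at 200 µM; higher means less KLF5 promoter-driven luciferase light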
# Jurkat NFkB inh – inhibitors of the PMA/ionomycin-induced NF-kB reporter in Jurkat cells | 330,000 tested, 0.53% active | PMA/ionomycin-induced NF-kB luciferase reporter, luminescence | inhibition, % at 4 µM; in the data active means inhibition above about 50%
# Jurkat NFkB conf – inhibitors of the PMA/ionomycin-induced NF-kB reporter in Jurkat cells, retest | shares compounds with Jurkat NFkB inh | Jurkat NF-kB luciferase, 16 h | inhibition, % at 4 µM | 2,700 tested, 27% active;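 active means inhibition reaching about 45% at 4 µM in either replicate, limit read from the data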;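 further: plate controls were PMA/ionomycin stimulated DMSO wells for no effect and unstimulated DMSO wells for full effect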
# Mdm2-MdmX conf – human Mdm2/MdmX binding inhibition, confirmed | shares compounds with Mdm2-MdmX inh | 10,000 tested, 55% active | inhibition, % at 8 µM | luminescent assay; in the data active means inhibition above about 40%
# Full FLuc ctr – inhibits full-length luciferase, flagging false Mdm2/MdmX hits; SaOS-2 full-length luciferase counterscreen, luminescence; 6,200 tested, 77% active; shares compounds with Mdm2-MdmX inh; inhibition, % at 8 µM;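 active means mean inhibition at 8 µM reaching about 37%, which flags the compound as non-specific, limit read from the data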;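 further: p53-null SaOS-2 cells with luciferase driven by a doxycycline-inducible promoter; compound on cells about two nights before reading with doxycycline added after day one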
# Numbers without * were called inactive; ? = inconclusive; · = no result given.
SMILES,697 NFkB inh,aSyn 5UTR inh,Gli-Sufu block,Mdm2-MdmX inh,KLF5 inh,Jurkat NFkB inh,Jurkat NFkB conf,Mdm2-MdmX conf,Full FLuc ctr
O=C1NC(Cc2ccccc2)c2nc3ccc(Br)cc3c(=O)n2-c2cc(Cl)ccc21 (stereo not given),6,·,·,28,·,10,·,·,·
COc1ccc(C2=NOC(COc3ccc4c(C)cc(=O)oc4c3)C2)c(OC)c1 (stereo not given),-10,83*,-10,56*,49,51*,35,56*,60*
CC(C)[C@H](NC(=O)CCCn1nnc2ccccc2c1=O)C(=O)O,-5,-5,0,34,0,-8,·,·,·
O=S(=O)(Nc1cccc2cccnc12)c1ccccc1,-14,29,47,100*,10,101*,19,100*,52*
CCCCCN=C(N)N/N=C/c1c[nH]c2ccc(OC)cc12,-13,108*,31,99*,·,100*,31,98*,30
Cc1ccc(S(=O)(=O)N2CCN(C(=O)CSCc3ccc(C(C)C)cc3)CC2)cc1,-7,·,0,35,·,0,·,·,·
COc1ccccc1-c1nnc(NC(=O)c2ccc3c(c2)OCO3)s1,17,45,-19,90*,-42,57*,5,66*,85*
COc1ccc(OC)c(-c2nnc3n2N=C(c2ccc(OC)c(OC)c2)CS3)c1,-41,·,47,66*,·,58*,44,60*,79*
CCN(CC)CCCCNc1ncc2cc(-c3cc(OC)cc(OC)c3)c(NC(=O)NC(C)(C)C)nc2n1,8,59,28,94*,-42,75*,-4,88*,20
CCOC(=O)C1=C(COC(=O)Cc2ccc(Cl)cc2)NC(=O)NC1C (stereo not given),-1,·,0,8,·,6,·,·,·
COc1cc(OC)c2c(-c3ccccc3)cc(=O)oc2c1C(CC(=O)N1CCCC1)c1ccc2c(c1)OCO2 (stereo not given),10,33,8,-3,·,7,·,·,·
Cc1ccc2cccc(NS(=O)(=O)c3ccccc3)c2n1,-8,39,54,84*,-1,99*,43,95*,23
Cn1c(=O)[nH]c(=O)c2c1nc(CN1CCN(c3cccc(Cl)c3)CC1)n2Cc1ccccc1Cl,-31,17,7,73*,-10,57*,12,51*,59*
Clc1ccccc1C=NNc1ccccn1,·,·,-27,·,·,·,·,·,·
Cc1ccc(C(=O)NN(C)c2nc3ccccc3nc2C(F)(F)F)cc1,-43,15,14,70*,10,56*,33,54*,61*
CC(=O)OC(C(=O)Nc1ccccc1C)C(OC(C)=O)C(OC(C)=O)C(OC(C)=O)C(=O)Nc1ccccc1C (stereo not given),·,·,·,·,-29,·,·,·,·
COc1cc(SC)ccc1C(=O)Nc1ccccn1,-221,-1,-96,-174,-101,-166,-96,·,·
Cc1cc(C)cc(N2C(=O)CC(Sc3ncn[nH]3)C2=O)c1 (stereo not given),24,5,5,14,-52,-14,·,·,·
CN1CCN(C(=O)c2ccc(CSc3ccc(Cl)cc3)cc2)CC1,-13,-2,16,37,-7,-13,·,·,·
CCN(CC)c1ccc(NC(=O)c2ccc(Br)o2)cc1,-91,-151,-94,-180,-180,-153,-63,·,·
CCOC(=O)c1ccc(N2CCOCC2)c(NC(=O)c2c(-c3ccccc3)noc2C)c1,-17,46,-4,60*,50,64*,13,67*,54*
NC1=NC(=O)C2(COC(c3cccnc3)OC2)S1 (stereo not given),17,-2,0,-11,-15,-2,·,·,·
Cc1cccc(NS(=O)(=O)c2ccc(C(=O)N3CC(C)OC(C)C3)cc2)c1C (stereo not given),-16,3,17,34,·,14,·,·,·
COc1ccc(/C=N/NC(=O)CCn2cnc(-c3ccccc3)c2-c2ccccc2)cc1,8,?,22,58*,9,57*,27,72*,96*
Nc1ncnc2c1cnn2C1CCCCC1,-4,9,13,-7,-22,-6,·,·,·
